Bioassay records as filed in PubChem BioAssay.
Shown is part of a subset that was picked to be rich in hits.
Shiga toxin inh: blocks Shiga toxin action in Vero cells | Vero cells, Shiga toxin protein synthesis inhibition reporter | 9.2% of 290,000 active | inhibition, % at 38.7 µM | AID 2315; in the data active means inhibition mostly above about 28%, no sharp cut-off; inactive means mostly below about 43%; further: 0% is about no effect
CHX counter: affects cycloheximide protein synthesis inhibition readout, counter-screen; max response, %; cell reporter, cycloheximide protein synthesis inhibition counterscreen; 12% of 300,000 active; AID 2314; in the data active means max response mostly above about 13%, no sharp cut-off; inactive means mostly below about 14%; further: read at 38.3 µM for the half of the compounds with a filed dose; 0% is about no effect
RE007 growth inh: less growth of the S. pombe RE007 Vpr strain | AID 651644 | S. pombe RE007 Vpr strain, BacTiter-Glo ATP luminescence, 24 h | 0.21% of 360,000 active | Potency, µM (titrated, usually from 92.2 µM), for inactives: top-dose activity change, negative = less growth, most hits filed as inhibitors; active means well fitted falling curve with a large enough effect; inconclusive means small, poorly fitted or top-dose-only effect; inactive means no such curve, though single readings can be large or run the other way; further: potency means the concentration at half of the fitted maximal effect; on the % scale 0 is the no-effect control and ±100 the full control effect; nearly all actives have a fitted effect of over 50% in size
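Fission yeast strain RE007, carrying one chromosomally integrated HIV-1 vpr copy, was seeded at OD 0.01 in PMG+AL medium with 23 nL pinned compound. After 24 h at 30 °C and 99% humidity, viability was read by BacTiter-Glo luminescence.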
Tb PYK inh: T. brucei pyruvate kinase inhibition; Q57TT1; TbPYK enzyme, Kinase-Glo Plus ATP luminescence, 45 min; Potency, µM (titrated, usually from 76.8 µM), for the others: at the top dose activity, negative = inhibition, usual class: inhibitors; 0.12% of 410,000 active; further: potency means the concentration at half of the fitted maximal effect; on the % scale 0 is the no-effect control and ±100 the full control effect; nearly all actives have a fitted effect of over 50% in size
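Activity of T. brucei pyruvate kinase was followed by Kinase-Glo Plus luminescence after the enzyme reacted 45 min at room temperature with 130 uM ADP (final) and substrate. Test compounds were added before ADP at multiple concentrations.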
LmPK inh: blocks Leishmania mexicana pyruvate kinase activity. Q27686. purified LmPK, Kinase-Glo ATP luminescence, 1 h. Potency, µM (doses to about 57.5 µM), without a hit: at the highest dose activity change, negative = inhibition, usual class: inhibitors. 0.37% of 290,000 active. AID 1721; further: potency means the concentration at half of the fitted maximal effect; on the % scale 0 is the no-effect control and ±100 the full control effect
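ATP generated from ADP (0.1 mM) and PEP (0.5 mM) by 0.1 nM LmPK over 1 h at room temperature (pH 7.2 imidazole buffer) was detected by coupled luciferase luminescence. Values were normalized to uninhibited and no-enzyme wells.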
Giardia FBPA inh: inhibitors of Giardia lamblia fructose-1,6-bisphosphate aldolase. A8B2U2. purified Giardia FBPA. Potency, µM (highest dose often 59.6 µM), without a hit: at the highest dose activity, negative = inhibition, hits mostly inhibitors. 0.71% of 290,000 active. AID 2451; further: potency means the concentration at half of the fitted maximal effect; on the % scale 0 is the no-effect control and ±100 the full control effect; nearly all actives have a fitted effect of over 55% in size
Target sequence (A8B2U2 whole entry, looked up): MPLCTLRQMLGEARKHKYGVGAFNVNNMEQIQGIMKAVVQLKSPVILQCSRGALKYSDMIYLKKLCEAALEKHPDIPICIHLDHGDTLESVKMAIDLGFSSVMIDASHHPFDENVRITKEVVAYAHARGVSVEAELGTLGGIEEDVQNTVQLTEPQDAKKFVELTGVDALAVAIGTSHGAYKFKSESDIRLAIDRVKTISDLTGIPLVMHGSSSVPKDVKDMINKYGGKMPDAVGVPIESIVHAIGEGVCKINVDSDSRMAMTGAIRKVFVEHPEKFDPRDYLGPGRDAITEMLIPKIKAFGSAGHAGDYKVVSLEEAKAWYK
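Giardia FBPA (40 nM reagent) was preincubated 10 min at RT with compound (up to 57.5 uM final), then substrate plus GAPDH/TPI/NAD/arsenate coupling system with diaphorase/resazurin was added; resorufin fluorescence (525/598 nm) was read after 20 min.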
An asterisk follows results filed as active; ? = inconclusive; / = not tested or not shown; + = active, no number. Unless noted, the call rests on the fitted dose curve; in most records, active means well fitted curve in the direction sought with a large enough effect; inconclusive means small, poorly fitted or top-dose-only effect, or another doubt; inactive means no such curve, though single readings can be large; an effect the other way counts as inactive or inconclusive.

SMILES | Shiga toxin inh | CHX counter | RE007 growth inh | Tb PYK inh | LmPK inh | Giardia FBPA inh
COCCNC(=S)N1CCC(c2nc(-c3ccc(F)cc3)no2)CC1 | -6 | -4 | 7% | -7% | 0% | 0%
COc1ccc(N2CCC(CNC(=O)Nc3ccc(Cl)cc3)C2)cc1 (stereo not drawn) | 23 | 14* | -18% | -17% | 2% | -14%
CC[C@H](C)[C@H](NC(=O)[C@H](Cc1ccc(O)cc1)NC(=O)[C@H](Cc1cnc[nH]1)NC(=O)[C@H](CCCNC(=N)N)NC(=O)[C@H](CC(C)C)NC(=O)[C@H](C)NC(=O)[C@@H](N)CO)C(=O)N[C@@H](CC(N)=O)C(=O)N[C@@H](CC(C)C)C(=O)N[C@H](C(=O)N[C@H](C(=O)N[C@@H](CCCNC(=N)N)C(=O)N[C@@H](CCC(N)=O)C(=O)N[C@@H](CCCNC(=N)N)C(=O)N[C@@H](Cc1ccc(O)cc1)C(N)=O)[C@@H](C)O)[C@@H](C)CC | -8 | -3 | / | / | / | 0%
CC(=O)Nc1ccc2nc(-c3ccncc3)[nH]c2c1 | 30 | 10 | -1% | -2% | 4% | -4%
O=C1C(=O)N(C2CCN(C(=O)c3ccc(Cl)cc3)CC2)CCN1Cc1ccc(F)cc1 | / | / | / | -4% | / | /
CCOc1ccc(N(CC(=O)Nc2cccc(C)c2)S(C)(=O)=O)cc1 | 86* | 54* | -10% | 1% | 0% | 15%
CC1(C)CC(CC(=O)Nc2ccccn2)C(=O)O1 (stereo not drawn) | -8 | -2 | 10% | -5% | -4% | 4%
COc1ccc(NC(=O)/C(Cl)=C(/Cl)S(=O)Cc2ccc(Cl)cc2)cn1 (stereo not drawn) | -41 | -13 | 4.5µM* | 17% | -5% | -5%
Cc1cccc(OCC(=O)Nc2cc(C)on2)c1 | + | 16* | -1% | -13% | -2% | 1%
O=C(CSc1nnc(-c2ccccc2)c(-c2ccccc2)n1)Nc1ccccc1Cl | / | / | / | 1% | / | /
CC1CCN(CCCn2c(=S)[nH]c3c(sc4ccccc43)c2=O)CC1 | 105* | 22* | -12% | ? | -2% | -18%
CCOc1ccc(NC(=O)c2ccc(NC(=S)NC3CCCCC3)cc2)cc1 | 36 | 24* | -18% | -4% | 1% | 1%
CNC(=O)c1ccsc1NC(=O)c1sc2ccccc2c1Cl | 27 | 22* | -1% | 4% | 2% | -1%
Cc1ccc(NC(=O)c2cnn(-c3ccc(C)c(C)c3)c2C2CCN(C(=O)OC(C)(C)C)CC2)c(C)c1 | / | / | / | -8% | / | /
COc1cccc(C(c2nnnn2Cc2ccco2)N2CCN(c3cccc(C)c3C)CC2)c1OC (stereo not drawn) | 58* | 17 | 16% | ? | 6% | 0%
c1ccc2c(c1)oc1c(N3CCOCC3)ncnc12 | 3 | 9.8* | -19% | 0% | -1% | 13%
CCc1ccc(-c2cc(C)no2)cc1S(=O)(=O)Nc1ccc(C)cn1 | -6 | -8 | 2% | -3% | -6% | /
CCc1nc2ccc(C(=O)NCc3ccc(OC)c(OC)c3)cc2nc1CC | / | / | / | 4% | / | /
Cc1cccc(-n2c(CNC(=O)c3ccc(S(=O)(=O)N4CCCC4)cc3)n[nH]c2=S)c1 | -16 | -2 | 2% | 14µM* | -10% | -3%
O=C(Nc1ccc(-c2cn3ccsc3n2)cc1)C1CCCC1 | 33 | 32* | -11% | -9% | ? | -8%
O=C1Nc2ccccc2C1=Nc1ccc(Cl)cc1 | -9 | -2 | -10% | -3% | 3% | 6%
C=C(C(C)=O)C(O)c1cccc(Br)c1 (stereo not drawn) | / | / | / | / | / | -1%
COc1ccc2c(c1)c1c(c(=O)n(-c3ccccc3C)c(=O)n1Cc1cccc(C(F)(F)F)c1)n2C | / | / | / | -3% | / | /
Cc1ccc(C(=O)N(Nc2nc3ccccc3s2)C(=O)c2ccc(C)cc2)cc1 | 18 | 10* | 0% | -2% | 0% | 12%
CN=c1scc(C)n1/N=C/c1ccc(O)cc1 | 117* | 38* | -8% | -6% | 2% | 0%
SMILES | Shiga toxin inh | CHX counter | RE007 growth inh | Tb PYK inh | LmPK inh | Giardia FBPA inh
CCCCC(=O)Nc1ccc2oc(-c3ccncc3)nc2c1 | 39* | 13* | 14% | -2% | -8% | -5%
O=C(CC12CCC(CC1)C2)NCc1ccc2c(c1)OCO2 | 44* | 26* | -10% | -1% | -6% | 4%
NS(=O)(=O)c1ccc(NC(=O)C2Cc3ccccc3C(=O)O2)cc1 (stereo not drawn) | -12 | 1 | -1% | 4% | -1% | 4%
C=Cc1ccc(N=Cc2c(O)ccc3ccccc23)cc1 | 14 | 16 | -16% | 2% | 0% | 14µM*
CCC(=O)NCCc1nc2cc(NC(=O)c3ccccc3Cl)ccc2n1C | 62* | 32* | -13% | 4% | 2% | -7%
Cc1ccc(-c2ccc(C(=O)Nc3ccccc3)o2)c2ccccc12 | 67* | 36* | 3% | 1% | 1% | ?
N/C(=N\OC(=O)c1ccc(Cl)cc1[N+](=O)[O-])c1cccnc1 | 56* | 44* | -29% | -8% | 0% | -4%
CCN(CC)C(=O)COCc1cc(-c2ccc3c(c2)OCO3)on1 | 42 | 21* | / | 2% | -1% | 3%
N#Cc1ccc(COC(=O)c2cccnc2Cl)cc1 | -1 | 10 | -18% | -1% | -1% | /
CCc1ccc(CCC(=O)Nc2nccs2)o1 | 60* | 34* | -19% | 0% | 15% | 2%
Cc1ccc(S(=O)(=O)NCCc2nnc3ccc(SCC(=O)Nc4ccc(OC(F)(F)F)cc4)nn23)cc1 | / | / | / | 2% | / | /
Cc1cc(C(=O)N/N=C/c2c(C)nn(-c3ccccc3)c2Cl)n[nH]1 | 49* | 18* | -8% | -4% | 0% | -7%
O=C(Nc1cccc(F)c1)N1CC2(CCN(C(=O)c3ccco3)CC2)C1 | / | / | / | 6% | / | 8%
COc1ccc(CC(=O)Nc2ccc(C(=O)NCC(C)C)cc2)cc1 | -16 | -2 | 0% | -7% | 1% | -1%
Cc1ccc(S(=O)(=O)N/N=C/c2ccc(O)cc2O)cc1[N+](=O)[O-] | 58* | 18* | 0% | -6% | 9% | 16%
O=C(O)CCn1cc(/C=C/C(=O)c2ccc(Cl)cc2)c(-c2ccc(Br)cc2)n1 | -15 | 1 | ? | 3% | 5% | 0%
CC(C)(C)c1cc(C(=O)NC2CC2)n(Cc2ccc(F)cc2)n1 | 23 | -4 | 5% | 3% | 1% | 1%
Cn1cc(S(=O)(=O)N2CCCCC2)cc1C(=O)Nc1cccc(C#N)c1 | / | / | / | 3% | / | /
Clc1ccc(OCC#CCN2CCCC2)cc1 | 61* | 23* | -13% | -11% | -2% | ?
CCN(CCCNC(=O)c1cc2c(=O)[nH]c3ccc(C)cc3c2s1)Cc1ccccc1 | / | / | / | -6% | / | /
CCOC(=O)CSc1nc(-c2ccc3c(c2)OCO3)ccc1C#N | 78* | 52* | 9% | -10% | 1% | 3%
CCN(c1ccccc1)S(=O)(=O)c1c(-c2ccc(C)cc2)csc1C(=O)OC | 17 | 14 | / | 1% | / | /
CC(Sc1nncn1C)C(=O)Nc1nnc(-c2ccccc2)s1 (stereo not drawn) | 46* | 23* | 11% | -2% | -2% | -7%
Cc1cccc(-n2ncc3c(N4CCCC(C)C4)ncnc32)c1 (stereo not drawn) | / | / | / | -7% | / | /
